# Giardia FBPA inh – qHTS Assay for Inhibitors of Fructose-1,6-bisphosphate Aldolase from Giardia Lamblia; A8B2U2; purified Giardia FBPA; Potency, µM (series often up to 59.6 µM), for the others: at the highest dose activity, negative = inhibition, actives largely listed as inhibitors; actives 0.71% (n = 290,000); AID 2451, 2010; also: potency is read from the fitted curve at half-maximal effect; % is scaled to controls: 0 for no effect and ±100 for the full control effect; nearly all actives have a fitted effect of over 55% in size
#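 Giardia FBPA (40 nM reagent) was preincubated 10 min at RT with compound (up to 57.5 uM final), then substrate plus GAPDH/TPI/NAD/arsenate coupling system with diaphorase/resazurin was added; resorufin fluorescence (525/598 nm) was read after 20 min.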
# Shiga toxin inh – A qHTS for Small Molecule Inhibitors of Shiga Toxin; inhibition, % at 38.7 µM; actives 9.2% (n = 290,000); AID 2315, 2010; Vero cells, Shiga toxin protein synthesis inhibition reporter; in the data active = inhibition mostly above about 28%, no sharp cut-off; inactive = mostly below about 43%; also: 0% is about no effect
# CHX counter – Cycloheximide Counterscreen for Small Molecule Inhibitors of Shiga Toxin | cell reporter, cycloheximide protein synthesis inhibition counterscreen | max response, % | actives 12% (n = 300,000) | AID 2314, 2010; in the data active = max response mostly above about 13%, no sharp cut-off; inactive = mostly below about 14%; also: read at 38.3 µM for the half of the compounds with a filed dose; 0% is about no effect
# Sm TGR block – qHTS Assay for the Inhibitors of Schistosoma Mansoni Peroxiredoxins; Schistosoma mansoni thioredoxin glutathione reductase (TGR), Q962Y6; purified TGR, DTNB reduction, TNB absorbance 405 nm; Potency, µM (titrated, usually from 114 µM), without a hit: at the highest dose activity change, negative = inhibition, most hits filed as inhibitors; actives 3% (n = 360,000); AID 485364, 2010; also: potency is read from the fitted curve at half-maximal effect; % is scaled to controls: 0 for no effect and ±100 for the full control effect; nearly all actives have a fitted effect of over 60% in size
#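 TGR 20 nM + NADPH 100 uM (dispensed conc.), cpd preinc 15 min RT; start with NADPH (500 uM addition) then DTNB (15 mM addition). Kinetic TNB absorbance, 405 nm filter. Four-parameter Hill fit across titration.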
# LmPK inh – qHTS Assay for Inhibitors of Leishmania Mexicana Pyruvate Kinase (LmPK); Potency, µM (top dose mostly 57.5 µM), for inactives: at the highest dose activity change, negative = inhibition, most hits filed as inhibitors; actives 0.37% (n = 290,000); purified LmPK, Kinase-Glo ATP luminescence, 1 h; Q27686; AID 1721, 2009; also: potency is read from the fitted curve at half-maximal effect; % is scaled to controls: 0 for no effect and ±100 for the full control effect
# Target sequence (Q27686 whole entry, looked up): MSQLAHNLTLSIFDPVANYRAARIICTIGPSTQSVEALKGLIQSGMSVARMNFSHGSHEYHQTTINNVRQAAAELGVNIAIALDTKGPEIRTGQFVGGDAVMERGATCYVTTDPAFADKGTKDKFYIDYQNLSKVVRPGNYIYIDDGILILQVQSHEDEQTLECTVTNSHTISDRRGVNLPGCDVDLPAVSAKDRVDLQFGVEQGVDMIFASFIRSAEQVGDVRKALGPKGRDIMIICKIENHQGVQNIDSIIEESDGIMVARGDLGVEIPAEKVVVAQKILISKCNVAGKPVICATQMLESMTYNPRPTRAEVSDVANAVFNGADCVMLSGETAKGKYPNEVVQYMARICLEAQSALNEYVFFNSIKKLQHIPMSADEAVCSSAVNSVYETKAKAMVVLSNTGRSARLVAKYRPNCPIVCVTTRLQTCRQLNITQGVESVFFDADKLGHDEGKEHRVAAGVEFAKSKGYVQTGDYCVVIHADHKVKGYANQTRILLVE
#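 In 50 mM imidazole pH 7.2 with 7 mM MgCl2, LmPK (0.1 nM) turned over PEP (0.5 mM) and ADP (0.1 mM) for 1 h at room temperature. Luciferase read-out of ATP.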
# Tb PYK inh – qHTS of Trypanosoma Brucei Inhibitors; pyruvate kinase (Trypanosoma brucei), Q57TT1; actives 0.12% (n = 410,000); TbPYK enzyme, Kinase-Glo Plus ATP luminescence, 45 min; Potency, µM (series often up to 76.8 µM), for inactives: at the highest dose activity, negative = inhibition, hits mostly inhibitors; also: potency is read from the fitted curve at half-maximal effect; % is scaled to controls: 0 for no effect and ±100 for the full control effect; nearly all actives have a fitted effect of over 50% in size
#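 In this concentration-response screen, enzyme-free wells defined baseline while DMSO plates tracked drift. Each reaction combined TbPYK, substrate, compound and 130 uM ADP for 45 min at room temperature. Kinase-Glo Plus luminescence gave the signal.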
# An asterisk follows results filed as active; ? = inconclusive; · = no result shown; [ ] = another dose, or the depositor's remark. Shown is part of a subset that was picked to be rich in hits. Unless noted, calls follow the shape of the dose curve; as a rule, active = well fitted curve in the direction sought with a large enough effect; inconclusive = small, poorly fitted or top-dose-only effect, or another doubt; inactive = no such curve, though single readings can be large; an effect the other way counts as inactive or inconclusive.
SMILES,Giardia FBPA inh,Shiga toxin inh,CHX counter,Sm TGR block,LmPK inh,Tb PYK inh
C#CCSc1nsc(SCC#C)c1C#N,2%,-3,5,35µM*,3%,-22%
c1nc(N2CCOCC2)c2cc(-c3ccoc3)ccc2n1,-13%,·,·,·,·,·
COc1cccc(/C=N/n2c(=S)n(C)c3ccccc32)c1OC,-5%,2,-2,2%,6%,·
Cc1cc(=O)oc2cc(NC(=O)CCOc3ccccc3)ccc12,-1%,32*,19*,8%,-5%,0%
O=C(Nc1ncc(Cc2ccccc2)s1)C1COc2ccccc2O1 (configuration not stated),·,126*,43*,32%,1%,0%
Cc1ccccc1NC(=O)c1c(C)oc2ccc(O)c(CN3CCOCC3)c12,·,·,·,0%,·,-2%
COC(=O)c1ccc(N2CCN(CC(=O)c3ccc(-c4ccccc4)cc3)CC2)c([N+](=O)[O-])c1,0%,60*,85*,-36%,5%,-9%
CC1(c2ccccc2)C(C#N)C(=O)NC(=O)C1C#N (configuration not stated),·,·,·,·,·,3%
Cc1ccc(CNC(=O)C(=O)NCC(c2cccnc2)N2CCN(c3ccccc3F)CC2)cc1 (configuration not stated),·,·,·,-6%,·,0%
CN1C(=O)C2(c3ccccc31)N(C)CC(c1ccccn1)C21SC(=S)N(Cc2ccco2)C1=O (configuration not stated),-8%,27,32*,10%,5%,0%
CC1CCN(S(=O)(=O)c2ccc(C(=O)Nc3nnc(C4=COCCO4)o3)cc2)CC1,·,-4,-1,-1%,1%,5%
CCCCN(C(=O)c1cc(CN2C(=O)c3ccccc3C2=O)ccc1OC)c1c(N)n(CC(C)C)c(=O)[nH]c1=O,·,·,·,·,·,6%
CCOC(=O)c1sc(N/N=C/c2cccc(C)c2)nc1C,-1%,16,16,17%,-3%,0%
CCOc1ccccc1C(=O)N(Cc1ccco1)Cc1ccco1,·,·,·,-2%,·,-8%
COC(=O)c1nnc(C(=O)NCc2ccccc2)c2[nH]c3ccc(OC)cc3c12,0%,·,·,·,·,·
O=C(NNC(=O)c1cc(-c2ccco2)nc2ccccc12)c1ccccc1,-4%,21,11,11µM*,5%,-3%
NC(=O)c1sc2nc(-c3cccnc3)ccc2c1N,-1%,32*,22*,3%,-1%,-8%
NNC(=O)c1ccc(COc2ccc3ccccc3c2)cc1,-2%,45*,35*,-1%,1%,0%
Cn1c(NCc2c[nH]c3ccccc23)nc2ccccc21,10%,70,15*,-3%,-8%,-7%
Cc1ccc(NS(=O)(=O)N2CCOCC2)cc1,·,-6,8,5%,-6%,-3%
O=C(Nc1ccc(N2CCOCC2)nc1N1CCOCC1)c1cccc(C(F)(F)F)c1,-16%,-8,-5,7%,6%,-8%
Cc1ccc(/C=N/N2C(=O)C3C(C2=O)C2C=CC3C23CC3)o1 (configuration not stated),-7%,14,18*,-24%,-1%,3%
Cc1cccc(-n2c(C)cc(/C=N\NC(=O)c3ccco3)c2C)c1,-8%,96*,35*,-22%,-1%,-7%
O=C(COC(=O)c1nn(-c2ccccc2C(F)(F)F)cc1O)c1ccc(OC(F)F)cc1,·,·,·,-3%,·,-1%
O=C(CS(=O)Cc1ccco1)NCC=CCOc1cc(CN2CCCCC2)ccn1 (configuration not stated),·,·,·,·,·,5%
SMILES,Giardia FBPA inh,Shiga toxin inh,CHX counter,Sm TGR block,LmPK inh,Tb PYK inh
CCN(CC)S(=O)(=O)c1ccc(C(=O)Nc2ccc(C(F)(F)F)n(C)c2=O)cc1,·,51,-6,-1%,-3%,0%
O=C(CCl)c1ccc(Cc2ncc(C(F)(F)F)cc2Cl)s1,0%,-15,-1,8.9µM*,0%,-4%
COc1ccc(-c2noc(CSc3nnc(C)n3-c3ccc(OC)cc3)n2)cc1,·,·,·,2%,·,0%
CC(=O)Nc1cccc(NC(=O)c2ccc(S(=O)(=O)NCc3ccco3)cc2)c1,·,·,·,·,·,3%
Cc1ccc(C)c(NC(=O)c2ccccc2O)c1,-1%,54,22*,7%,-2%,?
Cc1ccc(Oc2ccc(C(F)(F)F)cc2[N+](=O)[O-])c([N+](=O)[O-])n1,-3%,58,30*,8%,1%,3%
CCOc1ccc(NC(=O)Nc2ccc(Br)cn2)cc1,-1%,20,13,7%,13%,6%
Cc1ccc(NC(=O)CSc2n[nH]c(-c3ccco3)n2)cc1,-3%,45,28*,-3%,-8%,4%
COc1ccc(C(C(=O)NC2CCCCC2)N(Cc2ccco2)C(=O)CNC(=O)c2ccco2)cc1 (configuration not stated),·,·,·,·,·,2%
COc1cccc(Cn2c(=O)c(-c3cccs3)nc3cnc(Nc4cccc(OC)c4)nc32)c1,-3%,·,·,·,·,-4%
Cc1noc(/C=C/c2ccco2)c1S(=O)(=O)N1CCC(C(=O)N2c3ccccc3CC2C)CC1 (configuration not stated),-6%,48,-4,40µM*,-2%,-2%
N#CCSc1ccc2nc(-c3ccccc3)cn2n1,-17%,105*,28,-1%,-6%,4%
CCCNC(=O)CCC(=O)Nc1ncc(-c2ccc(C)cc2)n1C,17%,33*,25*,1%,-7%,4%
COCCn1c(SCC(=O)N2CCCC2)nnc1-c1ccoc1C,-5%,82*,13,-9%,-1%,2%
NS(=O)(=O)c1ccc(-c2ccc(/C=N/Nc3ccc(C(=O)O)cc3)o2)cc1,-28%,18,41*,-21%,4%,-8%
Cc1onc(-c2ccccc2)c1C(=O)Nc1nc(-c2cc(F)ccc2F)cs1,0%,25,12,-7%[11.4 µM],10%,3%
C=C(C)C(=O)Nc1cccc(C2=NOC3(C2)C[C@@H](C(N)=O)N(C(=O)/C=C/C=C/C)C3)c1 (some centres not stated),-6%,-1,-4,8.9µM*,-4%,-14%
O=C1/C(=C/c2ccc([N+](=O)[O-])cc2)Oc2cc(O)ccc21,-4%,67*,40*,-2%,-7%,4%
CCCCCc1nnc(NC(=O)OCCC)s1,13%,27,14*,1%,4%,0%
O=C(Nc1ccccc1C(=O)N/N=C/c1ccco1)c1ccc(F)cc1,-16%,14,15,3%,16µM*,-1%

# Screening data from PubChem BioAssay.
